Results taken from PubChem BioAssay (Tox21).
A number with no mark means an inactive call. Records with an inconclusive call do not appear. Where a call stands in place of a potency, no number is given. The source made the active and inactive calls. Unless noted, the call rests on the fitted dose curve; in most records, active means well fitted curve in the direction sought with a large enough effect in the repeat runs; inconclusive means weak or mixed curves; inactive means no such curve, though single readings can be large; an effect the other way counts as inactive or inconclusive.

What was measured:
[1] = Human pregnane X receptor (PXR) small molecule agonists, qHTS cell viability counter screen (AID 1346977); further: nearly all actives have a fitted effect of over 50% in size; further: potency means the concentration at half of the fitted maximal effect
Method in brief: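 After a 5hr pre-incubation, PXR-Luc HepG2 cells received compounds plus positive control in DMSO and were kept 24hr at 37C. Cell viability was quantified by fluorescence from CellTiter-Fluor added for the final hour.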

[2] = Caspase-3/7 induction in HepG2 cells by small molecules, qHTS assay (AID 1346978); further: nearly all actives have a fitted effect of over 15% in size
Method in brief: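 Wild-type HepG2 cells (2,000/well) were settled 5 h at 37 C, 5% CO2, then exposed to compounds in DMSO for 17 h. Caspase-3/7 activity was read by luminescence 30 min after adding Caspase-Glo 3/7 reagent at room temperature.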

[3] = Caspase-3/7 induction in CHO-K1 cells by small molecules, qHTS assay (AID 1346980); further: nearly all actives have a fitted effect of over 15% in size; further: potency means the concentration at half of the fitted maximal effect
Method in brief: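 Wild-type cells were seeded at 1,500 per well and settled 5 hr at 37 C, 5% CO2, then exposed to DMSO-dissolved compounds for 17 hr. Caspase-Glo 3/7 reagent was added, and luminescence was read after 30min at room temperature.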

[4] = Caspase-3/7 induction in HepG2 cells by small molecules, qHTS cell viability counter screen (AID 1346981); further: nearly all actives have a fitted effect of over 30% in size; further: potency means the concentration at half of the fitted maximal effect
Method in brief: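 In this quantitative HTS counter screen, compounds delivered in DMSO were left on unmodified HepG2 cells for 16 hr at 37 C. Viability was then determined fluorometrically with CellTiter-Fluor, in parallel with caspase-3/7 induction in the same wells.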

[5] = target: Nuclear receptor subfamily 1 group I member 2 (Homo sapiens) (UniProt O75469); assay: Human pregnane X receptor (PXR) small molecule agonists, qHTS assay (AID 1346982); further: nearly all actives have a fitted effect of over 35% in size; further: potency means the concentration at half of the fitted maximal effect
Nuclear receptor subfamily 1 group I member 2 (Homo sapiens), sequence (O75469 whole entry, looked up): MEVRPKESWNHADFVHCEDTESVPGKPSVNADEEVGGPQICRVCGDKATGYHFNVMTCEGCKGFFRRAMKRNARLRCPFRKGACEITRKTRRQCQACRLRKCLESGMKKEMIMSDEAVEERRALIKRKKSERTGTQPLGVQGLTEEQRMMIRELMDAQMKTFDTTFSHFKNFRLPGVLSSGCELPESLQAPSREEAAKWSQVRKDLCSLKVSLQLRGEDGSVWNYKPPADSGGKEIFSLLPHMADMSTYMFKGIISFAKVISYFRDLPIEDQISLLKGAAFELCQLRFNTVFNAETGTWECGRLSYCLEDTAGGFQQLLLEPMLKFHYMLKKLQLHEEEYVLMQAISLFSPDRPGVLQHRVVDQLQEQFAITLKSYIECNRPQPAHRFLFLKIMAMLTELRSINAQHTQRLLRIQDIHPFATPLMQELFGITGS
Method in brief: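 Reporter HepG2 cells expressing PXR-Luc are cultured in charcoal-stripped FBS (5%), treated with compounds for 24 hr at 37 C, and assayed by ONE-Glo luminescence after 30 min at room temperature.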

[6] = target: Acetylcholinesterase (Homo sapiens) (UniProt P22303); assay: Acetylcholinesterase (AChE) small molecule antagonists: colormetric cell-based qHTS assay (AID 1347395; calls by dose curve; further: nearly all actives have a fitted effect of over 30% in size)
Acetylcholinesterase (Homo sapiens), sequence (P22303 whole entry, looked up): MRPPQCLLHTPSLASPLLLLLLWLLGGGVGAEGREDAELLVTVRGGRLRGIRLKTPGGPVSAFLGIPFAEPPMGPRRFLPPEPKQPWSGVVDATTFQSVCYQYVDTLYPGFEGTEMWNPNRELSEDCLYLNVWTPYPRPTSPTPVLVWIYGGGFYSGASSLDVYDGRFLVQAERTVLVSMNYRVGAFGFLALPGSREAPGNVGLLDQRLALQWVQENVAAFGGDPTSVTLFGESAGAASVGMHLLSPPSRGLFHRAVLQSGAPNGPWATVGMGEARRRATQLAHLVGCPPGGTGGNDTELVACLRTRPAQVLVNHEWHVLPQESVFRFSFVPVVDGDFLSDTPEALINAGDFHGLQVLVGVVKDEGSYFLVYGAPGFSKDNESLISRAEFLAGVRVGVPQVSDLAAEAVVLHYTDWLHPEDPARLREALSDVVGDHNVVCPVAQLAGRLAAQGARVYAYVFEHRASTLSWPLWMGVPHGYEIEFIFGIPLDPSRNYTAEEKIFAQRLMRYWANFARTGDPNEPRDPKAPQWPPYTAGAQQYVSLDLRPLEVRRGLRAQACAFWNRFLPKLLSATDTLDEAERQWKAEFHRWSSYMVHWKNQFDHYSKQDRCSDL
Method in brief: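 In this cell-based qHTS, attached SH-SY5Y cells were treated with test chemicals for 30 min, after which acetylthiocholine hydrolysis was followed by DTNB colour development over 90 min at 37 C.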

[7] = target: Acetylcholinesterase (Homo sapiens) (UniProt P22303); assay: Acetylcholinesterase (AChE) small molecule antagonists: enzyme-based qHTS assay (AID 1347397; calls by dose curve; further: nearly all actives have a fitted effect of over 55% in size); conditions: Potency: AChE enzyme activity inhibition
Method in brief: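 Tox21 library chemicals are tested in qHTS format against recombinant human AChE. The enzyme, dispensed at 50 mU/mL, sits with compound for 30 min at room temperature. A DTNB–acetylthiocholine cocktail follows, and colour is read after 10 min.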

[8] = target: Acetylcholinesterase (Homo sapiens) (UniProt P22303); assay: Acetylcholinesterase (AChE) small molecule antagonists: fluorescence cell-based qHTS assay (AID 1347398; calls by dose curve; further: nearly all actives have a fitted effect of over 50% in size); conditions: Potency: AChE activity
Method in brief: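 Cellular AChE inhibition: SH-SY5Y cells treated with test chemical for 30 min at 37 C, then acetylthiocholine hydrolysis followed over 40 min at room temperature via thiocholine-reactive Thiolite Green fluorescence (490/520 nm).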

[9] = target: Acetylcholinesterase (Homo sapiens) (UniProt P22303); assay: Acetylcholinesterase (AChE) small molecule antagonists: enzyme-based qHTS assay with human liver microsomes (AID 1347399; calls by dose curve; further: nearly all actives have a fitted effect of over 60% in size); conditions: Potency: qHTS inhibition
Method in brief: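 Recombinant human AChE (50 mU/mL in the enzyme mix) and human liver microsomes (0.25 mg/mL final) were preincubated with compound and NADPH (0.25 mg/mL final) for 30 min at 37 C. Acetylthiocholine/DTNB was then added; thiocholine was read colorimetrically after 10 min at room temperature.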

[10] = target: Cytochrome P450 2D6 (Homo sapiens) (UniProt P10635); assay: Cytochrome P450 Family 2 Subfamily D Member 6 (CYP2D6) small molecule antagonists: luciferase reporter qHTS assay (AID 1671196); further: nearly all actives have a fitted effect of over 50% in size; further: potency means the concentration at half of the fitted maximal effect
Cytochrome P450 2D6 (Homo sapiens), sequence (P10635 whole entry, looked up): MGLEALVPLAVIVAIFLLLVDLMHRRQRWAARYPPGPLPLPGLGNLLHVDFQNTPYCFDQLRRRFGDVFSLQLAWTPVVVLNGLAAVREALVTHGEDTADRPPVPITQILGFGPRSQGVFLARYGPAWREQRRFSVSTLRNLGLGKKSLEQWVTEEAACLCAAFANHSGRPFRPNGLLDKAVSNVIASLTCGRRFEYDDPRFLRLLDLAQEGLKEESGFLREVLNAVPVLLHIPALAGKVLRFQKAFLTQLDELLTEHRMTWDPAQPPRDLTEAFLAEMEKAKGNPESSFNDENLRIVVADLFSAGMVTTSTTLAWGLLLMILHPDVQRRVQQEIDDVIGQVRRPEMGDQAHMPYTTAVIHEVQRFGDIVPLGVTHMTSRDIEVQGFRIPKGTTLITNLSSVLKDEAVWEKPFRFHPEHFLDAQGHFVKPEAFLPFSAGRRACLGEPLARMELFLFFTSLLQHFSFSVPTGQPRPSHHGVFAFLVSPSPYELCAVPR
Method in brief: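 Test chemicals meet CYP2D6 plus proluciferin substrate (10 min, RT); NADPH regenerating solution then drives turnover for 1 h. Detection reagent halts the reaction; luminescence measured after 20 min.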

[11] = target: Cytochrome P450 2C19 (Homo sapiens) (UniProt P33261); assay: Cytochrome P450 Family 2 Subfamily C Member 19 (CYP2C19) small molecule antagonists: luciferase reporter qHTS assay (AID 1671197); further: nearly all actives have a fitted effect of over 65% in size; further: potency means the concentration at half of the fitted maximal effect
Cytochrome P450 2C19 (Homo sapiens), sequence (P33261 whole entry, looked up): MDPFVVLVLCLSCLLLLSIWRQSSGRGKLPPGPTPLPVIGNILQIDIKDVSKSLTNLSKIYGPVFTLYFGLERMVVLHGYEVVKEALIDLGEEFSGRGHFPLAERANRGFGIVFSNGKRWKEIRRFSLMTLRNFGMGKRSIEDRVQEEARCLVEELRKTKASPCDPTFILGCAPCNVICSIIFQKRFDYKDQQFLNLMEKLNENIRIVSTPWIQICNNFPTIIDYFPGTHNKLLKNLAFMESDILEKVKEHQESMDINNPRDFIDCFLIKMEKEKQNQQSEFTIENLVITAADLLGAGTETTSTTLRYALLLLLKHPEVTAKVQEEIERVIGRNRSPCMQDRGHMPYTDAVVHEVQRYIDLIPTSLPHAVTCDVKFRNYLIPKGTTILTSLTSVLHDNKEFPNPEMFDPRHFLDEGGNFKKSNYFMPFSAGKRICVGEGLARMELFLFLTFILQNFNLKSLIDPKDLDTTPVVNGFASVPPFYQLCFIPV
Method in brief: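 P450-Glo CYP2C19 screening system; proluciferin substrate; DMSO compound stocks; 10 min RT preincubation; NADPH regeneration, 1 h at 37C; luciferin detection reagent, 20 min RT; luminescence as RLU.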

[12] = target: Cytochrome P450 2C9 (Homo sapiens) (UniProt P11712); assay: Cytochrome P450 Family 2 Subfamily C Member 9 (CYP2C9) small molecule antagonists: luciferase reporter qHTS assay (AID 1671198); further: nearly all actives have a fitted effect of over 50% in size; further: potency means the concentration at half of the fitted maximal effect
Cytochrome P450 2C9 (Homo sapiens), sequence (P11712 whole entry, looked up): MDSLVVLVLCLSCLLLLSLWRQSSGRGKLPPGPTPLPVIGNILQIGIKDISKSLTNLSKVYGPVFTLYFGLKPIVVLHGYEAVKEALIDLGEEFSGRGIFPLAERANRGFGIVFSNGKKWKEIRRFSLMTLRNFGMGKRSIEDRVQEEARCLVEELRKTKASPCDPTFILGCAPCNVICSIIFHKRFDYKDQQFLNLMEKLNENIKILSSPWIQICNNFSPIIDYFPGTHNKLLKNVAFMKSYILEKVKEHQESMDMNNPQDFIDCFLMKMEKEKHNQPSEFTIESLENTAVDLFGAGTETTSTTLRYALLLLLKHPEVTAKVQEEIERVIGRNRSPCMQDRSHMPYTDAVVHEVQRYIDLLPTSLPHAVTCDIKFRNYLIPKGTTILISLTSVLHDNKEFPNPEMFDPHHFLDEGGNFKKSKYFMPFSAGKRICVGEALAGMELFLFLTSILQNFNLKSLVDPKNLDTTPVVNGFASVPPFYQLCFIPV
Method in brief: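 CYP2C9 activity was measured with a P450-Glo proluciferin substrate. Enzyme–substrate mix was held with compound for 10 min at room temperature, then NADPH regeneration solution was added for 1 h at 37C. Luciferin product was read as luminescence.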

[13] = target: Cytochrome P450 1A2 (Homo sapiens) (UniProt P05177); assay: Cytochrome P450 Family 1 Subfamily A Member 2 (CYP1A2) small molecule antagonists: luciferase reporter qHTS assay (AID 1671199); further: nearly all actives have a fitted effect of over 50% in size; further: potency means the concentration at half of the fitted maximal effect
Cytochrome P450 1A2 (Homo sapiens), sequence (P05177 whole entry, looked up): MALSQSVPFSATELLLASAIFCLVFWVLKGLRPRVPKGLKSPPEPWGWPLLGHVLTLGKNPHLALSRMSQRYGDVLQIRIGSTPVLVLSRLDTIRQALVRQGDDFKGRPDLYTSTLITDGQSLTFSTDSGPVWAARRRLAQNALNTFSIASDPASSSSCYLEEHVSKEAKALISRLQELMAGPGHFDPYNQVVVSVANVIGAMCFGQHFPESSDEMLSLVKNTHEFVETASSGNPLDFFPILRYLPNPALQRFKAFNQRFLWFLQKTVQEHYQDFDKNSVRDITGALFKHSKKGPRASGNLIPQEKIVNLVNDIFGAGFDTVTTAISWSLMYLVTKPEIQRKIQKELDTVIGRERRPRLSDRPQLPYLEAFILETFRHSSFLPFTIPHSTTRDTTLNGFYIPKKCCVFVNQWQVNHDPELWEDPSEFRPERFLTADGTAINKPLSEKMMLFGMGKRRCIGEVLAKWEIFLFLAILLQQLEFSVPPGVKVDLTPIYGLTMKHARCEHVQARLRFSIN
Method in brief: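 Steps: enzyme-substrate mix dispensed; test compounds and furafylline control pinned in; 10 min room temperature; NADPH regeneration solution added, 1 h; reaction stopped with luciferin detection reagent; luminescence read after 20 min.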

[14] = target: Cytochrome P450 3A4 (Homo sapiens) (UniProt P08684); assay: Cytochrome P450 Family 3 Subfamily A Member 4 (CYP3A4) small molecule antagonists: luciferase reporter qHTS assay (AID 1671201); further: nearly all actives have a fitted effect of over 50% in size; further: potency means the concentration at half of the fitted maximal effect
Cytochrome P450 3A4 (Homo sapiens), sequence (P08684 whole entry, looked up): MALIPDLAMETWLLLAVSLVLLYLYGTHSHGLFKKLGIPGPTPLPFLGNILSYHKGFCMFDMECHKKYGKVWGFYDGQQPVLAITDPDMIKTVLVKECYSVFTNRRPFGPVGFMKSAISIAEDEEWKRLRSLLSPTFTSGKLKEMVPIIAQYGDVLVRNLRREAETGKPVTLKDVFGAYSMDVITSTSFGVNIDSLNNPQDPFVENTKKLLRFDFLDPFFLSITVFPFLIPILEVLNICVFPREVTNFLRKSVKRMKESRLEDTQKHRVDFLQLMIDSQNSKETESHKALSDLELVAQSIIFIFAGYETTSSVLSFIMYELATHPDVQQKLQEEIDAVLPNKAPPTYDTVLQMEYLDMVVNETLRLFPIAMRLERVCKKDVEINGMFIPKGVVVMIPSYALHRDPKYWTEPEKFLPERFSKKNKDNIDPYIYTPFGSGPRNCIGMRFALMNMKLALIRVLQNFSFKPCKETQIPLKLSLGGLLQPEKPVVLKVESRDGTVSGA
Method in brief: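 Room-temperature assay throughout: 10 min compound–enzyme/substrate preincubation, 1 h reaction after NADPH regeneration solution, 20 min detection. Luciferin formed from proluciferin substrate is quantified by luminescence.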

[15] = Caspase-3/7 induction in CHO-K1 cells by small molecules, qHTS cell viability counter screen (AID 1346979); further: potency means the concentration at half of the fitted maximal effect; nearly all actives have a fitted effect of over 35% in size
Method in brief: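 Multiplexed with Caspase-Glo 3/7 in CHO-K1 cells, this counter screen added CellTiter-Fluor after 16hr of compound exposure and recorded fluorescence 1hr later.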

[16] = target: Voltage-gated inwardly rectifying potassium channel KCNH2 (Homo sapiens) (UniProt Q12809); assay: Human Ether-a-go-go-Related Gene (hERG) channel small molecule antagonists: fluorescence cell-based qHTS assay (AID 1671200); further: nearly all actives have a fitted effect of over 50% in size; further: potency means the concentration at half of the fitted maximal effect
Voltage-gated inwardly rectifying potassium channel KCNH2 (Homo sapiens), sequence (Q12809 whole entry, looked up): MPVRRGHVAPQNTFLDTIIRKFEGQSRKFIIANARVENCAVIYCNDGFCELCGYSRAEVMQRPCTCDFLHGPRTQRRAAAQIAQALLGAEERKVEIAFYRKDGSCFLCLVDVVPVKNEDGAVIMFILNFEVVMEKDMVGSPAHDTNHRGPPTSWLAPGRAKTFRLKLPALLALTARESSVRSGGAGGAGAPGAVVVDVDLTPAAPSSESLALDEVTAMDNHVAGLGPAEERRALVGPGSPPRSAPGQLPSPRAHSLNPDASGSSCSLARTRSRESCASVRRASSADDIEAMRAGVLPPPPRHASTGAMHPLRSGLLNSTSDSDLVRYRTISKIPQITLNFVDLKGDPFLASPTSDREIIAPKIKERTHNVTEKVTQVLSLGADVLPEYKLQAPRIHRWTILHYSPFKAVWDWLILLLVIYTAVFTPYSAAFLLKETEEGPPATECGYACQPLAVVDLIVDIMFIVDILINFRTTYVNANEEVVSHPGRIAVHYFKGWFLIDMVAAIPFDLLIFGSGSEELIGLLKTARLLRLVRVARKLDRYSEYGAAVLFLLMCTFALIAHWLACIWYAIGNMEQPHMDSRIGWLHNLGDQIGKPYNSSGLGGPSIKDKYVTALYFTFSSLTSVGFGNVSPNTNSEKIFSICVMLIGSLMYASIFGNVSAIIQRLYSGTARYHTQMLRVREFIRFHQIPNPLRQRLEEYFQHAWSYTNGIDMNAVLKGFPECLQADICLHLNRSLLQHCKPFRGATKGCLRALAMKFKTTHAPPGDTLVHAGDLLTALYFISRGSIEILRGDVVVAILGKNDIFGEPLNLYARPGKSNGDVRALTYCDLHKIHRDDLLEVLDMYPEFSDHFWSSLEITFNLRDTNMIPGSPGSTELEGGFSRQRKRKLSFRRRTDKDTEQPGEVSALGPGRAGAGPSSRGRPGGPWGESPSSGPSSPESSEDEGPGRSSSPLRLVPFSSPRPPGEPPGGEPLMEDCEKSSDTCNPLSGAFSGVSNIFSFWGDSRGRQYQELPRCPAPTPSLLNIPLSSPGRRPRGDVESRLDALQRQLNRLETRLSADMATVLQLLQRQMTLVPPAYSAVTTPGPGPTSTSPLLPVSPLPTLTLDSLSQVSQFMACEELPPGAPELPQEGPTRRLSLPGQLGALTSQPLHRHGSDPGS
Method in brief: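 Cell line hERG-U2OS; dye FluxOR II, 1 h RT dark; Tl+ stimulus; ex 480/em 540 nm, read each second for 2 min.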

Compound	Potency [1]	Potency [2]	Potency [3]	Potency [4]	Potency [5]	Potency [6]	Potency [7]	Potency [8]	Potency [9]	Potency [10]	Potency [11]	Potency [12]	Potency [13]	Potency [14]	Potency [15]	Potency [16]
CSC(=O)c1c(C(F)F)nc(C(F)(F)F)c(C(=O)SC)c1CC(C)C	inactive	inactive	inactive	inactive	4.83 µM (active)	inactive	inactive	inactive	inactive	inactive	3.15 µM (active)	9.97 µM (active)	3.15 µM (active)	6.29 µM (active)		
Fc1ccc(C(OCCN2CCN(CCCc3ccccc3)CC2)c2ccc(F)cc2)cc1	16.8 µM (active)		23.7 µM (active)	23.7 µM (active)	inactive	inactive	inactive	inactive	inactive					inactive	11.9 µM (active)	
N#Cc1c2ccccc2cc2ccccc12	inactive	inactive	inactive		27.3 µM (active)	inactive	inactive	inactive	inactive	inactive	inactive		0.2 µM (active)			inactive
CC(C)=CC1C(C(=O)OC(C#N)c2cccc(Oc3ccccc3)c2)C1(C)C (centres undefined)	inactive	inactive	inactive	inactive	17.2 µM (active)	inactive	inactive	inactive	inactive		31.7 µM (active)	10 µM (active)		inactive		inactive
COc1ccc2c(c1OC)C(=O)O[C@@H]2[C@H]1c2cc3c(cc2CCN1C)OCO3		inactive	inactive	17.1 µM (active)	30.3 µM (active)	inactive	inactive	inactive	inactive	35.2 µM (active)	3.95 µM (active)	5.58 µM (active)	31.4 µM (active)		21.5 µM (active)	21.7 µM (active)
CCC(C)Nc1c([N+](=O)[O-])cc(C(C)(C)C)cc1[N+](=O)[O-] (centres undefined)	inactive	inactive	inactive	inactive	24.3 µM (active)	inactive	inactive	inactive	inactive		25.2 µM (active)	35.6 µM (active)	31.7 µM (active)			
Cc1c([N+](=O)[O-])c(C)c([N+](=O)[O-])c(C(C)(C)C)c1[N+](=O)[O-]	inactive	inactive	inactive	inactive	48.6 µM (active)	inactive		inactive	inactive	inactive	inactive	inactive	5.03 µM (active)	inactive		
C[C@]12CC[C@H]3[C@@H](CCC4=CC(=O)CC[C@@H]43)[C@@H]1CC[C@@H]2OC(=O)CCc1ccco1	inactive	inactive		inactive		inactive	inactive	inactive	inactive	inactive	inactive	17.4 µM (active)	inactive			10.7 µM (active)
CCC1COC(Cn2cncn2)(c2ccc(Cl)cc2Cl)O1 (centres undefined)	inactive	inactive	inactive	inactive	19.3 µM (active)	inactive	inactive	inactive	inactive		0.317 µM (active)	6.33 µM (active)	28.3 µM (active)	0.0894 µM (active)		inactive
